Survival data for 91 compounds are collected here from PubChem BioAssay AID463173 (ICCB-Longwood Screening Facility, Harvard Medical School, 2010).

Out of some 52,000 compounds screened, about 4,300 (8.3%) were called active. The sample holds actives, similar compounds and a random draw of the others, so the mix is not that of the screen. Cut-off read from the data, not from the text of the source: active = survival mostly below about 52% (no sharp cut-off); inactive = mostly above about 56%.

The subject of this test is DeltatarO mutant. As to the kind of experiment: growth inhibition of S. aureus wild type versus tarO mutant, primary screen, teichoic acid synthesis inhibitors, RN4220, OD600 (AID 463173). The conditions noted are these: OD600, 18 h, active compounds read low, screened at 18.75 µg/mL (by protocol).
For `COc1cccc(-c2cn3c(n2)sc2cc(C(=O)NCc4cccs4)ccc23)c1`, the survival is 57% (inactive).
For the compound `N#Cc1c(N)sc2c1CCCC2`, the survival was 103% (inactive).
Turning to `CC(C)c1ccc(NC(=O)c2cccc3c2C(=O)N(C2CCCCC2)C3)cc1`, the survival was -10% (active).
For `COc1cccc(NC(=O)Cn2cc(S(=O)(=O)Cc3ccccc3F)c3ccccc32)c1` the value was 78% (inactive).
For `CCCNC(=O)c1cnc2sc(N3CCCCC3)nn2c1=O` the value was 99% (inactive); for `CCOc1ccc(CCNC(=O)c2ccc3c(c2)sc2nc(-c4ccc(F)cc4)cn23)cc1OCC`, 42% (active).
As for `O=C(CCS(=O)(=O)c1cc(Br)cc2c1N(C(=O)C1CC1)CC2)N1CCN(c2cccc(C(F)(F)F)c2)CC1`, the figure is 59% (inactive); as for `Cc1ccc(-c2nnc(Nc3ccc(O)cc3)c3ccccc23)cc1S(=O)(=O)N1CCCCC1`, 104% (inactive); as for `CCn1c2ccccc2c2cc(NC(=O)COc3cc(C)c(Cl)c(C)c3)ccc21`, 50% (active).
Turning to `O=C(Nc1cccc(C(F)(F)F)c1)c1ccc(F)c(S(=O)(=O)N2CCc3ccccc3C2)c1`, the survival is 91% (inactive).
On to `Cc1ccc(CNC(=O)c2c(O)nc3ccccn3c2=O)cc1`, for which the survival was 89% (inactive).
Turning to `O=C(NC(=S)NCc1ccccc1)c1ccco1`, the survival was 71% (inactive).
Regarding `Cc1cccc(N2CC(c3nc4ccccc4n3CCC3CCCCC3)CC2=O)c1` (stereo unspecified), the survival is 31% (active).
As for `CCCCn1c(SCC(=O)Nc2cccc(OC)c2)nc2c(sc3ccccc32)c1=O`, the figure is 88% (inactive); as for `COc1ccc(OC)c(CNC(=O)NCc2noc3ccc(C)cc23)c1`, 104% (inactive).
In the case of `Cc1ccccc1CNC(=O)CCCn1c(=O)c2cccn2c2ccccc21`, the survival was 68% (inactive).
Take `O=C(CSc1ncc2c(n1)-c1cc(Cl)ccc1N(Cc1ccccc1)S2(=O)=O)NCc1ccccc1`: the survival is 89% (inactive).
As for `O=C(NC1CC(=O)N(c2cccc(F)c2)C1)c1ccc(S(=O)(=O)N2CCCCC2)cc1` (stereo unspecified), the figure is 91% (inactive); as for `CCOc1ccc(C2C(C(N)=O)=C(C)Nc3nc(-c4cccc(Cl)c4)nn32)cc1OC` (stereo unspecified), 74% (inactive); as for `CCOc1ccccc1Nc1ncnc2c1cnn2-c1ccc(C)cc1`, 87% (inactive).
`C=Cc1ccc(Cn2c(C(=O)O)c(CNCc3ccc(F)cc3)c3ccc(C)cc32)cc1`: the survival is 86% (inactive).
For `CCOC(=O)c1c(-c2ccccc2)oc2ccc(OCc3ccc(C)cc3)cc12` the value was 30% (active); for `Cc1nn(-c2ccccc2)c2sc(C(=O)Nc3cccc(Br)c3)cc12`, 30% (active).
For `CCn1c(SCC(=O)Nc2ccc(C)c(C)c2)nnc1-c1nonc1NC(C)=O`, the survival was 110% (inactive).
For `O=C(NCc1ccccc1Cl)C1CCCN(c2nc3ccccc3n3cccc23)C1` (stereo unspecified) the value was 46% (active); for `CCc1ccc(N(CC)C(=O)c2ccc3c(=O)n4c(nc3c2)CCCCC4)cc1`, 86% (inactive); for `CCOC(=O)c1c(NC(=O)c2cc(C)on2)sc(C)c1C`, 47% (active).
As for `CC(CNC(=O)c1ccc2c(c1)nc1n2CCCCC1)c1ccccc1` (stereo unspecified), the figure is 62% (inactive).
For `CCCCN(C)C(=O)c1ccc2c(c1)N(Cc1ccc(F)cc1)C(=O)c1ccccc1S2(=O)=O` the value was 118% (inactive); for `Cc1cccc(Cc2cnc(NC(=O)C3Cc4ccc(C)cc4C(=O)O3)s2)c1` (stereo unspecified), 85% (inactive); for `CCOC(=O)C1=C(CS(=O)(=O)c2ccc(Br)cc2)NC(=O)NC1c1ccccc1` (stereo unspecified), 80% (inactive).
With `CCOc1ccc2nc(NC(=O)c3nc(SC(C)C)ncc3Cl)sc2c1`, the survival is 41% (active).
Consider `Cc1cc(C)nc(N(C#N)Cc2ccccc2)n1`, for which the survival is 100% (inactive).
As for `Cc1ccc(CNC(=O)c2ccc3c(c2)N(Cc2ccccc2Cl)C(=O)CS3)cc1`, the figure is 50% (inactive); as for `CCc1ccc(CNC(=O)CSc2c3c(nc4ccc(Cl)cc24)CCCC3)cc1`, 63% (inactive); as for `Cc1ccc(-c2cn3cccc(C)c3n2)cc1NS(=O)(=O)c1ccccc1`, 41% (active).
For `Cc1ccc(-c2nc(NC(=O)CSc3nc(C)nc4sc5c(c34)CCCC5)ns2)cc1` the value was 53% (inactive).
As for `COc1ccc(NC(=O)Nc2nnc(N(C)C3CCCCC3)s2)c(OC)c1`, the figure is 70% (inactive); as for `CCOC(=O)c1c(NC(=O)CSc2cn(CCNC(=O)c3c(F)cccc3F)c3ccccc23)sc2c1CCC2`, 93% (inactive).
As to `Cc1ccc(NC(=O)Cc2coc3c(C)c(C)ccc23)c(C)c1`, the survival was 96% (inactive).
`CCOc1ccc(NC(=O)c2sc3ccccc3c2Cl)cc1`: the survival was 68% (inactive).
As to `N#Cc1c(Nc2ccccc2)sc(C(=O)c2cccs2)c1N`, the survival was 75% (inactive).
`CN(C)C(=O)COc1ccc(S(=O)(=O)c2ccc(OCC(=O)N(C)C)cc2)cc1`: the survival was 109% (inactive).
As for `Cc1ccc(S(=O)(=O)c2nc(-c3ccc(F)cc3)oc2SCC(=O)NC2CCCCC2)cc1`, the figure is 149% (inactive).
Take `Cc1cc(C)cc(NC(=O)CSc2nnc(CNC(=O)c3c(F)cccc3Cl)o2)c1`: the survival is 132% (inactive).
As for `CCCCOc1ccc(NC(=O)CS(=O)CC(=O)Nc2ccc(OC)cc2)cc1` (stereo unspecified), the figure is 84% (inactive).
For `COc1ccc(C2C(=O)N(C3CCC(C)CC3)CC(=O)N2C2CCCC2)cc1OC` (stereo unspecified) the value was -2% (active); for `Cc1cc(C)n(CCc2nc3c4ccccc4nc(N4CCN(c5cccc(C)c5C)CC4)n3n2)n1`, 86% (inactive).
As for `COc1ccc(S(=O)(=O)c2c(SC)nn(CC(=O)Nc3ccc(C)c(Cl)c3)c2N)cc1`, the figure is 83% (inactive); as for `Cc1cccc(OCCCCn2c(C3CC(=O)N(c4ccc(C)cc4C)C3)nc3ccccc32)c1` (stereo unspecified), 47% (inactive); as for `Cc1c(NC(=O)c2cc(-c3ccc(Cl)cc3)on2)c(=O)n(-c2ccccc2)n1C`, 121% (inactive).
As for `CCc1ccc(OCC(=O)Nc2ccc(S(=O)(=O)Nc3onc(C)c3C)cc2)cc1`, the survival was 73% (inactive).
For `CCc1ccccc1Nc1nc2cc(Cl)c(Cl)cc2nc1-n1nc(C)cc1C` the value was 89% (inactive); for `CCOc1ccc(NC(=O)c2cc3nc(-c4ccc(OC)cc4)cc(C(F)(F)F)n3n2)cc1`, 134% (inactive).
For `COc1ccccc1CNc1ccc(-c2nc(C)no2)cc1[N+](=O)[O-]` the value was 68% (inactive); for `Cc1cccc(C(=O)Nc2nnc(S(=O)(=O)N(C)c3ccccc3C)s2)c1`, 32% (active).
For `CCCNC(=O)CN1C(=O)COc2ccc(S(=O)(=O)N3CCC(C)CC3)cc21` the value was 121% (inactive); for `Cc1ccc(S(=O)(=O)Nc2c(C)nc3nc(C)[nH]n3c2=O)c(C)c1`, 117% (inactive); for `CC(=O)N1c2ccc(S(=O)(=O)NCC3CCC(C(=O)NCCC(C)C)CC3)cc2CC1C` (stereo unspecified), 102% (inactive).
`CCOc1ccc(CCNC(=O)c2cn(C)c3ccc(S(=O)(=O)N4CCCCC4)cc3c2=O)cc1OCC`: the survival was 101% (inactive).
Regarding `Cc1ccccc1C(=O)Nc1sc2c(c1C(=O)N1CCCCC1)CCC(C(C)(C)C)C2` (stereo unspecified), the survival is -2% (active).
Regarding `CC1CC(C)CN(C(=O)Cn2cnc3c2c(=O)n(C)c(=O)n3C)C1` (stereo unspecified), the survival is 107% (inactive).
For `O=C(NCc1ccccc1)c1nc(S(=O)(=O)Cc2ccc(F)cc2)ncc1Cl` the value was -6% (active); for `CCc1ccc(S(=O)(=O)c2nnn3c2nc(N2CCCC(C)C2)c2cc(Cl)ccc23)cc1` (stereo unspecified), 63% (inactive).
Turning to `COc1ccc(NC(=O)c2noc3c2CCCC3)cc1Cl`, the survival is 83% (inactive).
As for `CCOC(=O)C1CCCN(S(=O)(=O)c2cc(Br)cc3c2N(C(C)=O)CC3)C1` (stereo unspecified), the figure is 72% (inactive); as for `O=C(Cc1csc2ccccc12)NCc1ccc(F)cc1`, 71% (inactive); as for `CCOC(=O)c1cnc2c(ccc3ccccc32)c1Nc1ccccc1OCC`, 126% (inactive).
Take `CCc1ccc(OCC(=O)N(Cc2ccc(C)o2)C2CCS(=O)(=O)C2)cc1` (stereo unspecified): the survival was 110% (inactive).
As for `CC(C)Cn1cc(NC(=O)N2CCN(c3ccc(F)cc3)CC2)c2ccccc2c1=O`, the figure is 99% (inactive).
As for `Cc1c(C(=O)NCc2ccc(Cl)cc2)sc2nc3n(c(=O)c12)CCCC3`, the figure is 95% (inactive); as for `Fc1ccc(-c2nc(-c3cccs3)c(-c3cccs3)[nH]2)cc1`, 64% (inactive); as for `CCOc1ccc(CCNC(=O)c2sc3ncccc3c2-n2c(C)ccc2C)cc1`, 106% (inactive).
Turning to `O=C(Cn1nnc(-c2ccc(Cl)cc2)n1)NCc1ccc(F)cc1`, the survival was 78% (inactive).
On to `COc1cccc(-c2nc(S(=O)(=O)c3ccc(C)cc3)c(N3CCCCC3)o2)c1`, for which the survival is 47% (inactive).
As for `O=c1c2oc3ccccc3c2n(Cc2ccccc2F)c(=O)n1Cc1ccco1`, the figure is 77% (inactive); as for `Cc1cccc(CCNC(=O)C2CCC(CNS(=O)(=O)c3ccccc3)CC2)c1` (stereo unspecified), 77% (inactive); as for `CCC1CCCCN1CCCNC(=O)CN1C(=O)c2cccnc2Oc2ccc(C)cc21` (stereo unspecified), 78% (inactive).
With `CCOc1ccc(NC(=O)NCCN2CCN(c3ccccc3F)CC2)cc1`, the survival was 87% (inactive).
As for `CC1CCN(c2nc3ccc(C(=O)NCc4ccccc4)cc3s2)CC1`, the figure is 77% (inactive); as for `Cc1ccccc1OCCCCn1c(CCNC(=O)C(C)(C)C)nc2ccccc21`, 36% (active).
`COc1ccc(-n2nc(C(=O)Nc3ccc(C(C)=O)cc3)nc2-c2ccccc2)cc1`: the survival was 49% (active).
Take `CCCCOC(=O)CSc1ncnc2sc3c(c12)CCC(C)C3` (stereo unspecified): the survival was 17% (active).
Regarding `CC1=C(C(=O)Nc2ccccc2)C(c2cccc(Cl)c2)n2nc(SCC(=O)c3ccc(C)cc3)nc2N1` (stereo unspecified), the survival is 52% (active).
As for `CCOC(=O)c1noc2ncnc(Nc3cccc(C(F)(F)F)c3)c12`, the figure is 92% (inactive); as for `Cc1ccc(NC(=O)CCCc2nc(-c3ccco3)no2)cc1Cl`, 80% (inactive).
As for `COC(=O)C(Cc1c[nH]c2ccccc12)NC(=O)COc1ccc(Cl)cc1Cl` (stereo unspecified), the figure is 46% (inactive); as for `CN(C)c1cccc(C(=O)Nc2ccc(-c3nc4ccccc4s3)cc2)c1`, 106% (inactive).
For `Cc1cc(NC(=O)c2ccc(-c3ccc(Cl)cc3)o2)cc(-c2nc3ncccc3o2)c1O` the value was 88% (inactive); for `Cc1ccc(NC(=O)CSc2cc(=O)n(C)c3ccc(Cl)cc23)c(Br)c1`, 79% (inactive).
Regarding `CC(=O)c1ccccc1OCC(O)Cn1c(CO)nc2ccccc21` (stereo unspecified), the survival is 59% (inactive).
